Experimental data from the supplement of paper PMC10849652.
Of roughly 7,900 targets only a part is listed; those with a hit were picked by preference. About 0.6% of all pairs of compound and target were hits. Unmarked numbers belong to inactive results.

Sequence of UniProt Q99816 (Q99816 whole entry, looked up): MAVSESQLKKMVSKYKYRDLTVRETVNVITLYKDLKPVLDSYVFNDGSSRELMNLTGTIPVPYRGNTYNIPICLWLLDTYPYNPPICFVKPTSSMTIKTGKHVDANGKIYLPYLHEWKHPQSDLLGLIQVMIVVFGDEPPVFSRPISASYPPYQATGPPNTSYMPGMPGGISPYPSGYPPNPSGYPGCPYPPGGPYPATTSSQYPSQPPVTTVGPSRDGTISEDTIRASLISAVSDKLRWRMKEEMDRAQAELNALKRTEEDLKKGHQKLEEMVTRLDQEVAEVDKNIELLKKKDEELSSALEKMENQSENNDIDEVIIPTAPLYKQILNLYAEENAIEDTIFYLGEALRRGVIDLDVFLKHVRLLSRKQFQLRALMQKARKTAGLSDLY
Sequence of UniProt Q9H269 (Q9H269 whole entry, looked up): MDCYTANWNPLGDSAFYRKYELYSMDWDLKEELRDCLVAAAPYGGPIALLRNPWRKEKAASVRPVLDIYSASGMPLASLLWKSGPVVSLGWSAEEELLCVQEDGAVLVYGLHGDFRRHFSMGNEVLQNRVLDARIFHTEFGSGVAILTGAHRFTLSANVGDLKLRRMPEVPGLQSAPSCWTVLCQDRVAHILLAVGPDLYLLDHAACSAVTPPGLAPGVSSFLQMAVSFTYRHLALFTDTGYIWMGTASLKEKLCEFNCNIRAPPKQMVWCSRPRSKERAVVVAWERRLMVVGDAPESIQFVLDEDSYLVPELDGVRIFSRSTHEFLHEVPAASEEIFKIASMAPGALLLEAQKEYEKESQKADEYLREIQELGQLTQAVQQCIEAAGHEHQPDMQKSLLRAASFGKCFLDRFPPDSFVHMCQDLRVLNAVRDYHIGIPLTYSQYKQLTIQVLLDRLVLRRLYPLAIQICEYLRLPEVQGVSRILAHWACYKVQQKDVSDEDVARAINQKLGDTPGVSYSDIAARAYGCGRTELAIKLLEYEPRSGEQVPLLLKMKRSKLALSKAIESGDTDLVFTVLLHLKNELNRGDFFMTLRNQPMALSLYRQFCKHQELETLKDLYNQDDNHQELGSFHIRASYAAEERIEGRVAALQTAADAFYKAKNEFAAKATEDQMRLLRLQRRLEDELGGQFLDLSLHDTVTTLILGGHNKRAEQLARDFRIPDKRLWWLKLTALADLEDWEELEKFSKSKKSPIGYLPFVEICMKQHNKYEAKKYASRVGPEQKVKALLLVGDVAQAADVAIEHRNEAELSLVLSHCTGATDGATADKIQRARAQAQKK
Sequence of UniProt Q7L0Y3 (Q7L0Y3 whole entry, looked up): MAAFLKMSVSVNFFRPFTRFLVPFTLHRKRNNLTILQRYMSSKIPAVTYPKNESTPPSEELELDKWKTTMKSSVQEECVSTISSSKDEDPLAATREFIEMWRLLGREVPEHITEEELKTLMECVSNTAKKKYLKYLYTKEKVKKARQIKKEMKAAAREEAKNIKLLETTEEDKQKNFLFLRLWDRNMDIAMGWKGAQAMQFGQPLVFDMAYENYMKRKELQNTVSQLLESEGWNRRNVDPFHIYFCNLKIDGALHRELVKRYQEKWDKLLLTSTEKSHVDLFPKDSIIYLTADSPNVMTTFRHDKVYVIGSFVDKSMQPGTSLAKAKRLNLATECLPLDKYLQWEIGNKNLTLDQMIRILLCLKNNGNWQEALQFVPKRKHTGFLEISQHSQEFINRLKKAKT
Sequence of UniProt Q16881 (Q16881 whole entry, looked up): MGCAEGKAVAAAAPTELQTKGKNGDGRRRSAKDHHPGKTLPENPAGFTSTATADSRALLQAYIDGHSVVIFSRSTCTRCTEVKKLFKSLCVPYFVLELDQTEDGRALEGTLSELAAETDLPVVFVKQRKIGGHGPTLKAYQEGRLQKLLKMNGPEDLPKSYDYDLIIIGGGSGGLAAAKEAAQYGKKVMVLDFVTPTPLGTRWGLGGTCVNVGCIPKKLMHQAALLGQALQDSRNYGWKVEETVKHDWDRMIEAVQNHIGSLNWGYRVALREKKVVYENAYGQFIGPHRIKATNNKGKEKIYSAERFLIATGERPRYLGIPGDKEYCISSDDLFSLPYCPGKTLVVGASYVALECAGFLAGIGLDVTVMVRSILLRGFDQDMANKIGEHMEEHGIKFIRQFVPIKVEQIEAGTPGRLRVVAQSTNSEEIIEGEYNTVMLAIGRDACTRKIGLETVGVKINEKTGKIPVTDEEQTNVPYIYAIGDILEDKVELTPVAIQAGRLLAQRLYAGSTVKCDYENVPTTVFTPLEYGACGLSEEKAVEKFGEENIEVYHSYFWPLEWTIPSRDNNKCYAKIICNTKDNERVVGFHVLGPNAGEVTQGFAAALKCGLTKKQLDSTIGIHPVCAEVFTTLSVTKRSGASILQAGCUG
Sequence of UniProt Q8TBZ6 (Q8TBZ6 whole entry, looked up): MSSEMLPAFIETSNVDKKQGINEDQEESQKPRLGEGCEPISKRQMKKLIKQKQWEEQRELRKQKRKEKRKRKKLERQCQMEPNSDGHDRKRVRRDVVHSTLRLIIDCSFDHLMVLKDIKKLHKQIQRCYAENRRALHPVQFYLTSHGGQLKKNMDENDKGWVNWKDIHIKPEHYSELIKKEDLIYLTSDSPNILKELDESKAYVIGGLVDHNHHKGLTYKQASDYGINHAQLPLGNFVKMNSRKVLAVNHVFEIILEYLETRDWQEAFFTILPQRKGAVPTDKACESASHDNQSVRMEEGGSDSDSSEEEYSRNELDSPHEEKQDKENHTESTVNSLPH
Sequence of UniProt Q5R3I4 (Q5R3I4 whole entry, looked up): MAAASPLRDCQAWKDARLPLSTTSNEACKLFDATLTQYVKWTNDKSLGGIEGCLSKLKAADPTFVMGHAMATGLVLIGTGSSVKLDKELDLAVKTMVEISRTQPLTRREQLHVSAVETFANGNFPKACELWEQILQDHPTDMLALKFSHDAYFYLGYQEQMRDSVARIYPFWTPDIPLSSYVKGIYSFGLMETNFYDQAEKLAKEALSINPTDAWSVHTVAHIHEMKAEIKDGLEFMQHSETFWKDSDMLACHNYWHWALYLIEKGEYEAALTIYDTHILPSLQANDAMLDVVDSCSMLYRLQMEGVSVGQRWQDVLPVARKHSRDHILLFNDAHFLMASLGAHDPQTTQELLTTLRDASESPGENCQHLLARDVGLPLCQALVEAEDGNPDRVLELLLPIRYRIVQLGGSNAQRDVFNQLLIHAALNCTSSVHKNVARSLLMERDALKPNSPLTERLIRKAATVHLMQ
Sequence of UniProt Q9UL33 (Q9UL33 whole entry, looked up): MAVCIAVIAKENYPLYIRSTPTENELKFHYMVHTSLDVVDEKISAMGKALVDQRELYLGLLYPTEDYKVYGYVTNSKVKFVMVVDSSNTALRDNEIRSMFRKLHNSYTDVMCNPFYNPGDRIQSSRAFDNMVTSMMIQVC
Sequence of UniProt Q9BZI7 (Q9BZI7 whole entry, looked up): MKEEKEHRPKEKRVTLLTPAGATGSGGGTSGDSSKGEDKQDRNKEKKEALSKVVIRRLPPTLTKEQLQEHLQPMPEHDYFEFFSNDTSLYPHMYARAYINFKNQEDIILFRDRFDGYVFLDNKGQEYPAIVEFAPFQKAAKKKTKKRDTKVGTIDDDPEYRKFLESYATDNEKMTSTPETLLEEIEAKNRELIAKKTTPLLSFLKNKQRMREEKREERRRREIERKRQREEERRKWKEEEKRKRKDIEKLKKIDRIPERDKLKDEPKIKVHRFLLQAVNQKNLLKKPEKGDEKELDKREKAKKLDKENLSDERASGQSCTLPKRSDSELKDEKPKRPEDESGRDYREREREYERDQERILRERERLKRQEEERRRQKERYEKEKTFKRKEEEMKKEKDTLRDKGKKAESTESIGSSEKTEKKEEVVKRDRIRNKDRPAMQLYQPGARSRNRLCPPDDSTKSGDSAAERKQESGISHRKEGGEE
Sequence of UniProt Q96JG6 (Q96JG6 whole entry, looked up): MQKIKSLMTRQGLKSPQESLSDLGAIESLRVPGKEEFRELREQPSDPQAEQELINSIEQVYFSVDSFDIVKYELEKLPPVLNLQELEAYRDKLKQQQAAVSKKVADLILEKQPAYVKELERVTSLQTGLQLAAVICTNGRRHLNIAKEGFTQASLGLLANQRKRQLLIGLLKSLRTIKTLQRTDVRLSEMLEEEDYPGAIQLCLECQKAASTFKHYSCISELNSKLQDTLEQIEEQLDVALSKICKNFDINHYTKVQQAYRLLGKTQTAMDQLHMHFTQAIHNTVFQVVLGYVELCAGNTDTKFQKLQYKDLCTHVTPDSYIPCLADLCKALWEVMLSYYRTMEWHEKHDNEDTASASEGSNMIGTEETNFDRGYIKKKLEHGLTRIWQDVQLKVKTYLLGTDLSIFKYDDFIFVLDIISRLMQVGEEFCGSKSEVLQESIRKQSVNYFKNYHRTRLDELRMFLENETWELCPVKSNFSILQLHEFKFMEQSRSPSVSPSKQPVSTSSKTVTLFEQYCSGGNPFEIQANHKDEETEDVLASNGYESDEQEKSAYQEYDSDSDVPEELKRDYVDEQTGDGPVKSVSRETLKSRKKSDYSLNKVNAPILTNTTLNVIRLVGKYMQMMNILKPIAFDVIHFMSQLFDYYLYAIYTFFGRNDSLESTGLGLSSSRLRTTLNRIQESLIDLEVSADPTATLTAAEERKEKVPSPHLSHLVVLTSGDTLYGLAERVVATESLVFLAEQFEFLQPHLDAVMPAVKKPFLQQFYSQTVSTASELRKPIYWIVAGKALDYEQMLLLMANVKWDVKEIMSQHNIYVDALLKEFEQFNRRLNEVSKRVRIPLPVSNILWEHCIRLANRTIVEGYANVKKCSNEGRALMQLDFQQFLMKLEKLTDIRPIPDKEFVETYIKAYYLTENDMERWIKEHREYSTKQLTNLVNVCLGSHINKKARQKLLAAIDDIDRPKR
Sequence of UniProt Q8N4H5 (Q8N4H5 whole entry, looked up): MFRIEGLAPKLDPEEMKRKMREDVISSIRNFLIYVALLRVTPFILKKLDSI
Sequence of UniProt Q9P0T7 (Q9P0T7 whole entry, looked up): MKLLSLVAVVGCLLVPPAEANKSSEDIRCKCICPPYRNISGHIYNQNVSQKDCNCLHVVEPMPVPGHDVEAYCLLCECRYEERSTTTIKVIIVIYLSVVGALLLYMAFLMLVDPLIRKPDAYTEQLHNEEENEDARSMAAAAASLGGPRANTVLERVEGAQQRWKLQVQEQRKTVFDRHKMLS

The targets below were run with Cc1nc(Nc2n[nH]c3c2CN(C(=O)N[C@H](CN(C)C)c2ccccc2)C3(C)C)c2sccc2n1 (assay: log2 fold change, soluble protein after heating vs DMSO (PISA); higher = thermal stabilisation; K562 cells, 10 uM, 30 min; active = over 0.2 and 3.5 SD of the protein, either way, in both replicates (recomputed)).
Summary of the method: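 Thermal stability values are relative to control samples and come from duplicates. They are expressed as log2 fold changes. For measurement, K562 cells (2×10^6 cells/mL) received 10 μM compound for 30 min, and aliquots were heated for 3 min over 48°C-58°C, pooled, and extracted at 4°C in PBS with 0.5% NP-40. Soluble protein, the supernatant after 21,000xg for 90 min, was quantified by TMTpro 16plex LC-MS/MS with equalised channel sums.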
With TRAPPC2L (UniProt Q9UL33) the log2 fold change was -0.068.
In the case of UGDH (UniProt O60701), the log2 fold change is reported as -0.377 (active).
For WDR7 (UniProt Q9Y4E6), the log2 fold change was -0.01.
Target TOMM5 isoform 2 (UniProt Q8N4H5) has a log2 fold change of 0.004.
USP7 (UniProt Q93009) gave a log2 fold change of -0.113.
Work on TYW1 (UniProt Q9NV66) yielded a log2 fold change of -0.005.
Target UBR2 (UniProt Q8IWV8) has a log2 fold change of 0.01.
TMEM161A (UniProt Q9NX61) showed a log2 fold change of 0.023.
XPNPEP1 isoform 3 (UniProt Q9NQW7) gave a log2 fold change of 0.014.
Work on XRCC6 (UniProt P12956) yielded a log2 fold change of -0.248.
With TNPO2 (UniProt O14787) the log2 fold change was -0.111.
TRMT10C (UniProt Q7L0Y3) was tested, and the log2 fold change was -0.066.
Target UHRF1BP1L (UniProt A0JNW5) has a log2 fold change of 0.005.
In the case of TUBA4A (UniProt P68366), the log2 fold change is reported as 0.008.
USP3 (UniProt Q9Y6I4) was tested, and the log2 fold change was -0.198.
Target WBP4 (UniProt O75554) has a log2 fold change of -0.006.
VTA1 (UniProt Q9NP79) gave a log2 fold change of -0.011.
With UBE3D (UniProt Q7Z6J8) the log2 fold change was -0.001.
VPS16 (UniProt Q9H269) gave a log2 fold change of -0.071.
In the case of TXNRD1 (UniProt Q16881), the log2 fold change is reported as -0.013.
In the case of TMEM177 (UniProt Q53S58), the log2 fold change is reported as -0.005.
WDCP (UniProt Q9H6R7) was tested, and the log2 fold change was -0.12.
Target TMEM223 (UniProt A0PJW6) has a log2 fold change of 0.033.
For VRK1 (UniProt Q99986), the log2 fold change was 0.542 (active).
Work on UBE2S (UniProt Q16763) yielded a log2 fold change of -0.017.
For XRCC5 (UniProt P13010), the log2 fold change was -0.405.
In the case of TMEM9 (UniProt Q9P0T7), the log2 fold change is reported as -0.022.
Work on TRMT10A (UniProt Q8TBZ6) yielded a log2 fold change of -0.018.
TNPO1 (UniProt Q92973) gave a log2 fold change of -0.128.
In the case of WARS2 (UniProt Q9UGM6), the log2 fold change is reported as -0.008.
In the case of VPS53 isoform 4 (UniProt Q5VIR6), the log2 fold change is reported as -0.148.
With TSG101 (UniProt Q99816) the log2 fold change was -0.081.
In the case of U2AF1 isoform 2 (UniProt Q01081), the log2 fold change is reported as -1.31 (active).
For UPF3B (UniProt Q9BZI7), the log2 fold change was 0.098.
VPS50 (UniProt Q96JG6) showed a log2 fold change of -0.077.
In the case of TTC38 (UniProt Q5R3I4), the log2 fold change is reported as 0.034.
